Experimental data as given in PubChem BioAssay (EPA / NIEHS).
Results filed as inconclusive are left out. Calls of active or inactive are those of the source. How the source made its calls, unless noted: active means hit-call score of the fitted dose curve at least 0.9, where 1 is the maximum; inactive means score below 0.9.

What was measured:
[1] = biological target: human Retinoid X Receptor beta (RXRb), RXRB (gene 6257) (UniProt P28702); assay: ATG_RXRb_TRANS: Attagene TRANS-FACTORIAL HepG2 Assay for human Retinoid X Receptor beta (RXRb) (AID 2283013; active means hit-call score of the fitted dose curve at least 0.9, where 1 is the maximum)
In short: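 Readout is reporter transcript induction after 24 h dosing. It is measured by RT-PCR of total RNA followed by fluorescent capillary electrophoresis. HepG2 liver cells carry transfected multiple reporter units driven by an exogenous RXRb-Gal4 fusion; activity is relative to DMSO.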

[2] = biological target: human Thyroid Receptor alpha (THRa1), THRA (gene 7067) (UniProt P10827); assay: ATG_THRa1_TRANS: Attagene TRANS-FACTORIAL HepG2 Assay for human Thyroid Receptor alpha (THRa1) (AID 2283014; active means hit-call score of the fitted dose curve at least 0.9, where 1 is the maximum)
In short: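 Measured here is mRNA from a GAL4-UAS reporter in transfected HepG2 cells carrying a Gal4-fused receptor, 24 h post-dose. DMSO served as negative control and baseline.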

[3] = biological target: human Vitamin D Receptor (VDR), VDR (gene 7421) (UniProt P11473); assay: ATG_VDR_TRANS: Attagene TRANS-FACTORIAL HepG2 Assay for human Vitamin D Receptor (VDR) (AID 2283022; active means hit-call score of the fitted dose curve at least 0.9, where 1 is the maximum)
In short: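 Multiplexed TRANS reporter in HepG2; 24 h treatment; reporter mRNA by RT-PCR plus capillary electrophoresis; upregulation scored relative to DMSO.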

[4] = read-out: E-selectin (Homo sapiens) (UniProt P16581); assay: BSK_3C_Eselectin: BioMAP Diversity Plus: 3C Assay for Eselectin Biomarker Activity (AID 2283015); conditions: primary human endothelial cells (HUVEC); actives raise or lower the signal;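 further: cell surface E-selectin protein quantified by ELISA 24 h after dosing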
In short: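 Endpoint derived by bidirectional fitting against DMSO vehicle; signal is ELISA-detected E-selectin from primary HUVEC at 24 h post-dosing, with parallel SRB staining (0.1% SRB, 560 nm) flagging cytotoxicity.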

[5] = read-out: Interleukin-1 alpha (IL1a), IL1A (gene 3552); assay: BSK_BE3C_IL1a: BioMAP Diversity Plus: BE3C Assay for Interleukin-1 alpha (IL1a) Biomarker Activity (AID 2283016); conditions: primary human bronchial epithelial cells; actives raise or lower the signal
In short: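 IL-1a measured by ELISA after 24 h treatment of human primary bronchial epithelial cells, with gain or loss of signal fitted versus DMSO. Parallel cultures stained with SRB gauge overt cytotoxicity.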

[6] = read-out: Monocyte Chemoattractant Protein-1 (MCP1), CCL2 (gene 6347); assay: BSK_3C_MCP1: BioMAP Diversity Plus: 3C Assay for Monocyte Chemoattractant Protein-1 (MCP1) Biomarker Activity (AID 2283017); conditions: primary human endothelial cells (HUVEC); actives raise or lower the signal
In short: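 Using human vascular primary endothelium, researchers measured MCP-1 by ELISA 24 h after treatment, with DMSO serving as negative control for bidirectional fitting.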

[7] = read-out: Monocyte Chemoattractant Protein-1 (MCP1), CCL2 (gene 6347); assay: BSK_4H_MCP1: BioMAP Diversity Plus: 4H Assay for Monocyte Chemoattractant Protein-1 (MCP1) Biomarker Activity (AID 2283018); conditions: primary human endothelial cells (HUVEC); actives raise or lower the signal
In short: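 ELISA of MCP-1 (CCL2) 24 h after chemical dosing of HUVEC in the BioMAP 4H system. Gain or loss versus DMSO fitted; parallel SRB staining (560 nm) tracked overt cytotoxicity.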

[8] = read-out: Human Leukocyte Antigen - DR isotype (HLADR), HLA-DRA (gene 3122); assay: BSK_3C_HLADR: BioMAP Diversity Plus: 3C Assay for Human Leukocyte Antigen - DR isotype (HLADR) Biomarker Activity (AID 2283019); conditions: primary human endothelial cells (HUVEC); actives raise or lower the signal
In short: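 Compound added to primary HUVEC cultures, 24 h incubation, then HLA-DR determined by ELISA; endpoint derived by bidirectional fitting relative to DMSO negative control.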

[9] = read-out: Interleukin-8 (IL8), CXCL8 (gene 3576); assay: BSK_3C_IL8: BioMAP Diversity Plus: 3C Assay for Interleukin-8 (IL8) Biomarker Activity (AID 2283020); conditions: primary human endothelial cells (HUVEC); actives raise or lower the signal
In short: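 IL-8 was measured by ELISA in HUVEC cultures 24 h after chemical dosing, with gain or loss of signal fitted relative to DMSO. Parallel SRB total-protein staining tracked overt cytotoxicity.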

[10] = read-out: Monokine induced gamma interferon (MIG), CXCL9 (gene 4283); assay: BSK_3C_MIG: BioMAP Diversity Plus: 3C Assay for Monokine induced gamma interferon (MIG) Biomarker Activity (AID 2283021); conditions: primary human endothelial cells (HUVEC); actives raise or lower the signal
In short: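 ELISA measurement of MIG in human umbilical vein endothelial cells 24 h after treatment. Cytotoxicity tracked by SRB staining in parallel cultures; gain or loss of signal fitted relative to DMSO.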

[11] = BSK_3C_SRB: Viability Assessment in the BioMAP Diversity Plus: 3C Assay (AID 2283023); conditions: primary human endothelial cells (HUVEC);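 further: cells read 24 h after compound dosing; fitted both ways against DMSO so a hit may be signal rise or drop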
In short: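 Overt cytotoxicity is gauged in parallel confluent HUVEC cultures by SRB total-protein staining at the time of biomarker measurement, 24 h after dosing. Gain or loss of signal is fitted versus DMSO.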

[12] = read-out: Matrix Metallopeptidase 1 (MMP1), MMP1 (gene 4312); assay: BSK_BE3C_MMP1: BioMAP Diversity Plus: BE3C Assay for Matrix Metallopeptidase 1 (MMP1) Biomarker Activity (AID 2283024); conditions: primary human bronchial epithelial cells; actives raise or lower the signal
In short: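 ELISA measurement of MMP-1 after 24 h compound exposure of primary human bronchial epithelial cells. Changes in either direction fitted relative to DMSO; parallel SRB staining checked overt cytotoxicity.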

[13] = BSK_3C_Vis: BioMAP Diversity Plus: 3C Assay for Morphology Visualization (AID 2283025); conditions: primary human endothelial cells (HUVEC);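 further: fitted both ways so gain or loss versus DMSO counts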
In short: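 Light-microscopy visualization of HUVEC cultures at 24 h post-treatment, with DMSO as baseline for bidirectional fitting.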

[14] = read-out: Pselectin, SELP (gene 6403); assay: BSK_4H_Pselectin: BioMAP Diversity Plus: 4H Assay for Pselectin Biomarker Activity (AID 2283026); conditions: primary human endothelial cells (HUVEC); actives raise or lower the signal
In short: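 ELISA of surface P-selectin on HUVEC, 24 h after dosing, with parallel SRB staining (0.1% after 10% TCA fixation, 560 nm) for overt cytotoxicity. Activity fitted in both directions relative to DMSO.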

[15] = BSK_4H_SRB: Viability Assessment in the BioMAP Diversity Plus: 4H Assay (AID 2283027); conditions: primary human endothelial cells (HUVEC);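 further: cells exposed to compound for 24 h before staining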
In short: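 HUVEC, 24 h post-dose; 10% TCA fix, 0.1% SRB stain, A560 nm. Total protein = overt cytotoxicity, parallel to biomarker read. Bidirectional fit vs DMSO baseline.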

[16] = BSK_BE3C_SRB: Viability Assessment in the BioMAP Diversity Plus: BE3C Assay (AID 2283028); conditions: primary human bronchial epithelial cells
In short: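 SRB total-protein staining (0.1%, after TCA fixation) of chemically dosed human bronchial epithelial primary cells at 24 h; DMSO serves as the negative control for bidirectional curve fitting.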

[17] = read-out: Thrombomodulin, THBD (gene 7056); assay: BSK_3C_Thrombomodulin: BioMAP Diversity Plus: 3C Assay for Thrombomodulin Biomarker Activity (AID 2283029); conditions: primary human endothelial cells (HUVEC); actives raise or lower the signal
In short: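 ELISA measurement of thrombomodulin on HUVEC surface 24 h after chemical dosing; activity fitted in both directions relative to DMSO vehicle.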

[18] = read-out: Urokinase-type plasminogen activator receptor (uPAR), PLAUR (gene 5329); assay: BSK_4H_uPAR: BioMAP Diversity Plus: 4H Assay for Urokinase-type plasminogen activator receptor (uPAR) Biomarker Activity (AID 2283030); conditions: primary human endothelial cells (HUVEC); actives raise or lower the signal
In short: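 Endpoint derived via bidirectional curve fitting against DMSO baseline; readout was ELISA detection of uPAR on umbilical vein endothelial cells at 24 h post-treatment, with SRB-stained parallel cultures assessing cytotoxicity.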

[19] = read-out: Vascular endothelial growth factor receptor 2 (Homo sapiens) (UniProt P35968); assay: BSK_4H_VEGFRII: BioMAP Diversity Plus: 4H Assay for Vascular endothelial growth factor receptor 2 (VEGFR2) Biomarker Activity (AID 2283031); conditions: primary human endothelial cells (HUVEC); actives raise or lower the signal
In short: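 In this multiplexed HUVEC system, biomarker ELISA was performed after 24 h chemical exposure. Parallel SRB staining (TCA fixation, 560 nm) tracked cytotoxicity; DMSO served as baseline.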

Measured: AC50

Sequence of human Thyroid Receptor alpha (THRa1), THRA (gene 7067) (P10827 whole entry, looked up, the tested form may be a part): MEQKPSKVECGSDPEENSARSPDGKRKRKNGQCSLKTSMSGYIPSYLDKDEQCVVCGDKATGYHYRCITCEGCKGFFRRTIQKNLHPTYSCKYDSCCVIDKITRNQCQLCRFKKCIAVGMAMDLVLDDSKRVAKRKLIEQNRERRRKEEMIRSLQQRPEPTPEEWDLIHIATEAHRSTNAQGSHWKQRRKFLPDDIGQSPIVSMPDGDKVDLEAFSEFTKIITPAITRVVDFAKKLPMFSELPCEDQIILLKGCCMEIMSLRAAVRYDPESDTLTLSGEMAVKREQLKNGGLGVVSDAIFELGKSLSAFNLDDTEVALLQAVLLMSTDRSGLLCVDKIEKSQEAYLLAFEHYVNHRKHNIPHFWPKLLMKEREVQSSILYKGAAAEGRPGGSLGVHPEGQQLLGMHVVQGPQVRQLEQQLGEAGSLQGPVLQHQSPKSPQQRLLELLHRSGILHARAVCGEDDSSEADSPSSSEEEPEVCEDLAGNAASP
Sequence of E-selectin (Homo sapiens) (P16581 whole entry, looked up): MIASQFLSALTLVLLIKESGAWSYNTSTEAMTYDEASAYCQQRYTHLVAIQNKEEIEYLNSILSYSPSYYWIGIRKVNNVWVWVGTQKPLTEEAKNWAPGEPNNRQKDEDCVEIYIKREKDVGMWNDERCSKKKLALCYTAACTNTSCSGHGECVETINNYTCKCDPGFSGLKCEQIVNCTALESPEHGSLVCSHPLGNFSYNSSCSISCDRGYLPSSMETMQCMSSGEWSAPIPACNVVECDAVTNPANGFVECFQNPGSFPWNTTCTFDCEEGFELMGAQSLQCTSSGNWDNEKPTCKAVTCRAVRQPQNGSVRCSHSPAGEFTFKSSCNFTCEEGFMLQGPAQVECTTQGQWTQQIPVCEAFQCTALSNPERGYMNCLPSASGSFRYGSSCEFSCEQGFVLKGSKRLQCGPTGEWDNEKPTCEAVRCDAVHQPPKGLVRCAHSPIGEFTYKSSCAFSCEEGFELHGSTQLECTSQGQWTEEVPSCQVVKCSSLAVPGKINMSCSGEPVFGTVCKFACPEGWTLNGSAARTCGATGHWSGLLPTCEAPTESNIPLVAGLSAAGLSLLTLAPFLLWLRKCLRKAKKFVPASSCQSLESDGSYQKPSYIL
Sequence of human Retinoid X Receptor beta (RXRb), RXRB (gene 6257) (P28702 whole entry, looked up, the tested form may be a part): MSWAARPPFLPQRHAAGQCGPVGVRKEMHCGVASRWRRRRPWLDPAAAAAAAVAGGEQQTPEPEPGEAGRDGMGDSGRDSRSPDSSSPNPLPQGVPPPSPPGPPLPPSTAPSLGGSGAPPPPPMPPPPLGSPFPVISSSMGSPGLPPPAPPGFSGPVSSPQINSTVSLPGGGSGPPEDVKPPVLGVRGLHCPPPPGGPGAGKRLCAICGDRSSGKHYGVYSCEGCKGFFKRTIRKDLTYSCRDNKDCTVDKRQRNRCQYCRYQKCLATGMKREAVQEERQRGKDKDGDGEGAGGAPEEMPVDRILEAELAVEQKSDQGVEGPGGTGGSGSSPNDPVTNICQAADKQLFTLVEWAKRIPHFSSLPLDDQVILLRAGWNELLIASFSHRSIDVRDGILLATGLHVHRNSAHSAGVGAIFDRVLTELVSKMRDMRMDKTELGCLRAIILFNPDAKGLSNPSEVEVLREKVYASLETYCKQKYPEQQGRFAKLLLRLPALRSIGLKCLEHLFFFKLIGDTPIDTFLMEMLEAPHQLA
Sequence of human Vitamin D Receptor (VDR), VDR (gene 7421) (P11473 whole entry, looked up): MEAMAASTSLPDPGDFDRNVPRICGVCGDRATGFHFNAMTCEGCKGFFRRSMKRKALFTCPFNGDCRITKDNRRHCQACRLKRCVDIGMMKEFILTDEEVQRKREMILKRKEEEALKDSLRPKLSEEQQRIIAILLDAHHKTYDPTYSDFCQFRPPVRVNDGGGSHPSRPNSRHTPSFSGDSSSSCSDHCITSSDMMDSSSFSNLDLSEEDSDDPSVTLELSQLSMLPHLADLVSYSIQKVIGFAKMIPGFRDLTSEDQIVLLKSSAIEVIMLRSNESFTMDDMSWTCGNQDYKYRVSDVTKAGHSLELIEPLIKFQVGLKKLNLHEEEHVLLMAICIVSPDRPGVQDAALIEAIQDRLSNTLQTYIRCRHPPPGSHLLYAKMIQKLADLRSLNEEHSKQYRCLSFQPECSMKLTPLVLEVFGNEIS

C1CCCCC1
inactive: [1]

CCCOCCO
inactive: [1] | [2] | [3]

CCN(CCN)c1cccc(C)c1
inactive: [1] | [2] | [3]

IC(I)I
inactive: [1] | [2] | [4] | [5] | [6] | [7] | [8] | [9] | [10] | [11] | [12] | [13] | [14] | [15] | [16] | [17] | [18] | [19]

CCCCCCCCCCCC(=O)OCC(O)CO (stereo unspecified)
inactive: [3]
active: [1] 100 µM

CCCCCCCCC=CCCCCCCCC1=NCCN1CCO
inactive: [1] | [2] | [3]

Cc1cccc(Nc2ccccc2)c1
inactive: [2] | [3]
active: [1] 28 µM

CS(=O)(=O)OCCCCOS(C)(=O)=O
inactive: [1] | [4] | [5] | [6] | [7] | [8] | [9] | [10] | [11] | [12] | [13] | [14] | [15] | [16] | [17] | [18] | [19]

Cc1cc(CCC(=O)OCCOCCOCCOC(=O)CCc2cc(C)c(O)c(C(C)(C)C)c2)cc(C(C)(C)C)c1O
inactive: [1] | [2] | [4] | [5] | [10] | [12] | [13] | [14] | [15] | [16] | [17] | [18] | [19]
active: [6] 17.8 µM | [7] 17.8 µM | [8] 17.8 µM | [9] 32.3 µM | [11] 28.1 µM

COC(CC(C)CCCC(C)(C)O)OC (stereo unspecified)
inactive: [1] | [3]

O=CCc1ccccc1
inactive: [1] | [3]

CCC(C)S (stereo unspecified)
inactive: [1] | [3]

CCCCC(CC)C(=O)OC(C)C (stereo unspecified)
inactive: [1] | [2] | [3]

CC(C)c1ccccc1O
inactive: [2] | [3]
active: [1] 75.5 µM

Brc1ccc(Br)c(Br)c1
active: [1] 137 µM
inactive: [3]

C=C[Si]1(C)O[Si](C)(C=C)O[Si](C)(C=C)O[Si](C)(C=C)O1 (stereo unspecified)
inactive: [3]
active: [1] 8 µM

C=COCCOCCOC=C
inactive: [1] | [3]
